High-throughput results as filed in PubChem.
IL1B secr inh: qHTS for Inhibitors of Inflammasome Signaling: IL-1-beta AlphaLISA Primary Screen. AID 743279, 2014. activity change, % at 57.5 µM. THP-1 LPS/ATP IL-1B secretion, AlphaLISA, 16 h; hits give low values. actives 4.7% (n = 360,000); in the data active = activity change below about -50%; inconclusive = mostly about -30% to -49%; also: % is scaled to controls: 0 for no effect and ±100 for the full control effect
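Secreted IL-1B measured by AlphaLISA bead assay after 16 h compound exposure of THP-1 cells; compounds (final up to 57.5 uM) added 1 h before LPS (250 ng/mL) and ATP (1.25 mM) stimulation; lower signal means less secretion.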
SW480 rereplic: A quantitative high throughput screen for small molecules that induce DNA re-replication in SW480 colon adenocarcinoma cells; actives 1.8% (n = 340,000); Potency, µM (titrated, usually from 46.1 µM), inactives show top-dose re-replication activation, most hits filed as activators; SW480 DNA re-replication, Hoechst DNA content imaging, 48 h; also: potency is read from the fitted curve at half-maximal effect; % of control where 0% means no effect; nearly all actives have a fitted effect of over 55% in size
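First, 250 cells per well were seeded. Next, compound or vehicle (23 nL) was pinned in, plates sat 48 hr at 37 C. Finally Hoechst was added for 40 min before fluorescence scanning.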
BCR signal inh: qHTS Assay to Find Inhibitors of Chronic Active B-Cell Receptor Signaling; actives 0.05% (n = 340,000); ABC-DLBCL IkBa-CBG/CBR reporter, luminescence ratio, 4 h; AID 493014, 2011; Potency, µM (doses to about 46.1 µM), for the others: top-dose activity change, negative = inhibition, hits mostly inhibitors; active = well fitted inhibition curve with a large enough effect in the signal ratio, with a control signal flat, not every such curve was filed as active; inconclusive = small, poorly fitted or top-dose-only effect, or effect the other way, or a change in a side signal; the % refers to the signal ratio;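 also: potency is read from the fitted curve at half-maximal effect; plate controls were basal doxycycline-induced cells for no effect and cells given 10 µM MG132 for full effect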
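Compounds up to 46 uM were incubated four hours with TMD8 cells whose green CBG68 luciferase is fused to IkappaBalpha; red CBR luminescence normalised the signal, and concentration-effect curves were fitted to fusion, red and ratio data.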
DT40 TDP1 no CPT: qHTS for Inhibitors of human tyrosyl-DNA phosphodiesterase 1 (TDP1): qHTS in cells in absence of CPT; DT40 Tdp1-/- hTDP1 cells, no CPT, ATP luminescence, 48 h; Potency, µM (doses to about 46.2 µM), for inactives: top-dose activity change, negative = growth inhibition, actives largely listed as inhibitors; actives 15% (n = 420,000); AID 686978, 2013; also: potency is read from the fitted curve at half-maximal effect; % is scaled to controls: 0 for no effect and ±100 for the full control effect; nearly all actives have a fitted effect of over 55% in size
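Chicken DT40 Tdp1-/- cells stably complemented with human TDP1 were seeded at 400 cells/well with DMSO in place of 20 nM camptothecin. After compound pinning, cells grew at least 48 hr at 37 °C; viability read by CellTiter-Glo luminescence.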
MCF10A rerep: A quantitative high throughput screen for small molecules that induce DNA re-replication in MCF 10a normal breast cells; MCF 10A DNA re-replication, Hoechst nuclear intensity, 48 h; actives 2.9% (n = 350,000); Potency, µM (top dose mostly 46.1 µM), for inactives: at the highest dose activity, positive = re-replication, usual class: activators; also: potency is read from the fitted curve at half-maximal effect; % of control where 0% means no effect; nearly all actives have a fitted effect of over 50% in size
TDP1 cell CPT: qHTS for Inhibitors of human tyrosyl-DNA phosphodiesterase 1 (TDP1): qHTS in cells in presence of CPT | actives 12% (n = 420,000) | chicken DT40 Tdp1-/-;hTDP1 cells + 20 nM CPT, ATP luminescence, 48 h | Potency, µM (series often up to 46.2 µM), inactives show at the highest dose activity change, negative = growth inhibition, actives largely listed as inhibitors; also: potency is read from the fitted curve at half-maximal effect; % is scaled to controls: 0 for no effect and ±100 for the full control effect; nearly all actives have a fitted effect of over 55% in size
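Cell growth measured by CellTiter-Glo luminescence after a minimum 48 h, 37 C compound exposure with 20 nM CPT in Tdp1-knockout DT40 cells stably expressing hTDP1, seeded 400/well; qHTS titration format.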
* hit, by the source's call; [ ] = dose if it differs, or a comment. In the library only some 19% were active in any assay of this set; here they are far more common. Unless noted, calls follow the shape of the dose curve; as a rule, active = well fitted curve in the direction sought with a large enough effect; inconclusive = small, poorly fitted or top-dose-only effect, or another doubt; inactive = no such curve, though single readings can be large; an effect the other way counts as inactive or inconclusive.

Results for CCn1c(C)c(C2=CCN(S(=O)(=O)c3ccc(C)cc3)CC2)c2ccccc21 ?
IL1B secr inh: -6; SW480 rereplic: 3%; BCR signal inh: -1%; DT40 TDP1 no CPT: 18µM*; MCF10A rerep: inconclusive; TDP1 cell CPT: inconclusive

What do the screens show for `Cc1ccccc1-c1cnc(C(O)c2ccc(Cl)c(F)c2)[nH]1` (centres undefined)?
IL1B secr inh: -62*; DT40 TDP1 no CPT: -23%; TDP1 cell CPT: 29µM*

Results for Cc1c(C(=O)N(Cc2ccccc2F)C2CCS(=O)(=O)C2)oc2ccc(F)cc12 (centres undefined) ?
DT40 TDP1 no CPT: 21µM*; TDP1 cell CPT: 16µM*

How did Cc1cnc2nc(-c3ccccc3)ccc2c1 do in these assays?
IL1B secr inh: 0; DT40 TDP1 no CPT: inconclusive; TDP1 cell CPT: inconclusive

Results for O=C(CCn1c(=O)[nH]c2ccccc21)NCC1Cc2cc(Cl)cc(-c3ccncc3)c2O1 (centres undefined) ?
DT40 TDP1 no CPT: -27%; TDP1 cell CPT: 4%

What do the screens show for `C/C(=N\NC(=S)NC1CCCCC1)c1cccc(C(F)(F)F)c1`?
IL1B secr inh: 58; SW480 rereplic: 1%; BCR signal inh: 5%; DT40 TDP1 no CPT: 23µM*; MCF10A rerep: inconclusive; TDP1 cell CPT: 21µM*

What do the screens show for `COc1cccc(CN2CCC2(C)C(=O)Nc2ccc(C)cc2)c1F` (centres undefined)?
IL1B secr inh: 1; DT40 TDP1 no CPT: 23µM*; TDP1 cell CPT: 16µM*

What do the screens show for `O=C(C1=C[C@@H](C2CCCCC2)C[C@@H](OCc2ccc(CO)cc2)O1)N1CCN(Cc2ccccc2)CC1`?
IL1B secr inh: -59*; SW480 rereplic: -25%; BCR signal inh: -15%; DT40 TDP1 no CPT: 16µM*; MCF10A rerep: inconclusive; TDP1 cell CPT: 21µM*

How did CCOC(=O)N1CCC(NC(=O)CSCc2nc(-c3ccc(OC)cc3)oc2C)CC1 do in these assays?
IL1B secr inh: inconclusive; SW480 rereplic: 20%; BCR signal inh: 1%; DT40 TDP1 no CPT: -20%; MCF10A rerep: 2%; TDP1 cell CPT: -20%

How did Cc1c2cnn(CC(=O)NCc3ccccc3)c(=O)c2c(C)n1Cc1cccc(Cl)c1 do in these assays?
DT40 TDP1 no CPT: 3.3µM*; TDP1 cell CPT: 4.6µM*

How did C=CCc1cccc(/C=N/NC(=O)CNc2ccccc2OC)c1O do in these assays?
IL1B secr inh: 253; SW480 rereplic: 16µM*; BCR signal inh: inconclusive; DT40 TDP1 no CPT: 21µM*; MCF10A rerep: inconclusive; TDP1 cell CPT: inconclusive

Results for CC(=O)N1c2ccc(S(=O)(=O)NCCC(=O)N3CCCC(C)C3)cc2CC1C (centres undefined) ?
IL1B secr inh: 14; SW480 rereplic: 3%; BCR signal inh: -14%; DT40 TDP1 no CPT: inconclusive; MCF10A rerep: 7%; TDP1 cell CPT: 18µM*

What do the screens show for `COc1ccc(CCc2nnc(N)s2)cc1OC`?
IL1B secr inh: -9; SW480 rereplic: 1%; BCR signal inh: inconclusive; DT40 TDP1 no CPT: 13%; MCF10A rerep: -10%; TDP1 cell CPT: -4%

How did O=C(COC(=O)CC12CC3CC(CC(C3)C1)C2)Nc1cccnc1Cl do in these assays?
IL1B secr inh: 22; SW480 rereplic: 9%; BCR signal inh: inconclusive; DT40 TDP1 no CPT: -21%; MCF10A rerep: 3%; TDP1 cell CPT: inconclusive

What do the screens show for `Oc1cc(CNCc2ccccc2)c(O)cc1CNCc1ccccc1`?
IL1B secr inh: -12; SW480 rereplic: 13µM*; DT40 TDP1 no CPT: 13µM*; MCF10A rerep: inconclusive; TDP1 cell CPT: inconclusive

Results for O=C(NCc1cccs1)c1cc2c(s1)-c1ccccc1OC2 ?
IL1B secr inh: inconclusive; SW480 rereplic: -3%; BCR signal inh: inconclusive; DT40 TDP1 no CPT: inconclusive; MCF10A rerep: 25%; TDP1 cell CPT: -8%

Results for O=C(CCl)N1c2ccccc2OCC1c1ccccc1 (centres undefined) ?
IL1B secr inh: -94*; SW480 rereplic: inconclusive; BCR signal inh: inconclusive; DT40 TDP1 no CPT: 2.6µM*; MCF10A rerep: 106%; TDP1 cell CPT: 2.3µM*

Results for CCc1ccc(NC(=O)c2cnn3ccccc23)cc1 ?
IL1B secr inh: -11; SW480 rereplic: 7%; BCR signal inh: inconclusive; DT40 TDP1 no CPT: -23%; MCF10A rerep: -7%; TDP1 cell CPT: 4%

Results for COc1ccc(C(=O)O)cc1S(=O)(=O)Nc1ccccc1Cc1ccccc1 ?
IL1B secr inh: 35; SW480 rereplic: 2%; BCR signal inh: inconclusive; DT40 TDP1 no CPT: 5%; MCF10A rerep: -3%; TDP1 cell CPT: 3%

How did COc1ccc(Br)cc1S(=O)(=O)N1CCN=C1c1ccccc1 do in these assays?
IL1B secr inh: 9; SW480 rereplic: 14%; BCR signal inh: -2%; DT40 TDP1 no CPT: inconclusive; MCF10A rerep: -7%; TDP1 cell CPT: -30%

What do the screens show for `c1ccc(N2CCOCC2)c(Nc2nc3ccccc3n3cnnc23)c1`?
IL1B secr inh: -10; SW480 rereplic: -1%; BCR signal inh: 1%; DT40 TDP1 no CPT: 16µM*; MCF10A rerep: 13%; TDP1 cell CPT: 21µM*

How did Cc1cccc(NC(=O)CSCC(=O)NNC(=O)c2ccoc2C)c1 do in these assays?
IL1B secr inh: -15; SW480 rereplic: 6%; BCR signal inh: -2%; DT40 TDP1 no CPT: 6%; MCF10A rerep: 1%; TDP1 cell CPT: 3%

What do the screens show for `CNC(=S)N/N=C/c1cn(CCOc2cccc(OC)c2)c2ccccc12`?
IL1B secr inh: -8; SW480 rereplic: -11%; BCR signal inh: inconclusive; DT40 TDP1 no CPT: 13µM*; MCF10A rerep: 9%; TDP1 cell CPT: 8.2µM*

Results for Cc1ccc(C)c(NC(=O)CSc2c3c(nc4ccc(Cl)cc24)CCCC3)c1 ?
DT40 TDP1 no CPT: 21µM*; TDP1 cell CPT: 21µM*

How did CC(=O)N1N=C(c2ccc(Br)cc2)CC1c1ccc(Br)cc1 (centres undefined) do in these assays?
IL1B secr inh: 30; DT40 TDP1 no CPT: -16%; TDP1 cell CPT: -16%
